Experimental findings from ChEMBL document CHEMBL4513216, “Probing the Open Global Health Chemical Diversity Library for Multistage-Active Starting Points for Next-Generation Antimalarials” (ACS Infect Dis, 2020) are described below.

The whole screen tested about 69,000 compounds, of which about 8,600 (12%) showed an effect of 50% or more. Only a selection was taken, and strong results are over-represented in it overall.

The subject of the test is Plasmodium berghei. Description: Screen against P. berghei liver stage (PbLuc), transformed with Luciferase, at 10uM. The class given is functional, HepG2. The following applies: tested at 10 uM.
On to `Cc1cc(=O)[nH]c(=O)n1-c1cccc(Cl)c1Cl`, for which the INHIBITION is reported as 17.1%.

As to `COc1cccc(N2C(=O)CC3(CCCNC3)C2=O)c1` (stereo not given), the INHIBITION was -33.1%.

On to `O=C(c1ccc2c(c1)CCC2)N1CCC(c2n[nH]c(C3CC3)n2)CC1`, for which the INHIBITION is on record as -19.6%.

As to `CCS(=O)(=O)N1CCc2ccc(NC(=O)Nc3ccc(F)cc3F)cc21`, the INHIBITION was found to be 72.6%.

In the case of `OC1CCN(C2CCN(c3ccc(Cn4ccnc4)cn3)CC2)CC1`, the INHIBITION is 24.4%.

Regarding `CCn1ccnc1C1CCN(Cc2c(F)cccc2F)CC1`, the INHIBITION stood at 43.9%.

`CCc1nc(C2CCCN2CCCS(=O)(=O)c2ccccc2)no1` (stereo not given): the INHIBITION was 51.2%.

As to `O=C(O)[C@]12CCCN(C3CCOC3)C[C@H]1CN(c1nncs1)C2` (stereo not given in full), the INHIBITION turned out to be 4.98%.

Regarding `Cc1ccc(C(=O)N2CCC3(CC2)CC(N2CCOCC2)C3)cc1`, the INHIBITION is recorded as 55.7%.

As to `CN(CC(=O)N(C)C1CCCCC1)Cc1nc2c(cnn2C)c(=O)[nH]1`, the INHIBITION is given as 55.4%.

For `CCC(C)NS(=O)(=O)c1ccc(C(=O)NC2(C#N)CCC2)cc1` (stereo not given), the INHIBITION was 3.13%.

Regarding `O=C(c1cnccn1)N1CCN(c2ccnc3ccsc23)CC1`, the INHIBITION is on record as -7.46%.

In the case of `CCOc1ccccc1NC(=O)CN(C)Cc1ccccc1Cl`, the INHIBITION came to 32%.

On to `COCCN1CCC2(CC1)CC(NC(=O)COC)c1ccccc1O2` (stereo not given), for which the INHIBITION amounted to -13.4%.

`CCOC(=O)[C@@H]1[C@@H](c2ccccc2)CN2CCN(C(=O)N(C)C)C[C@H]12`: the INHIBITION was 32.1%.

Regarding `O=C(O)[C@@H]1CN(C2CCCC2)C[C@H]1C1CC1`, the INHIBITION came to 57.9%.

On to `COc1ccc(CC2(CO)CCN(c3cc(N)ncn3)CC2)cc1`, for which the INHIBITION is on record as 26.8%.

In the case of `Cc1nn(C)c(C)c1-c1ccc(=O)n(C(C)C(=O)NCc2ccco2)n1` (stereo not given), the INHIBITION stood at 15.7%.

With `COc1ccc(C(=O)NC(CC(=O)O)c2cccs2)c(OC)c1` (stereo not given), the INHIBITION was -5.25%.

As to `Cc1cccc(CN2CCC3(CC2)NC(=O)C[C@H]3c2cnn(C)c2)n1`, the INHIBITION is recorded as 1.61%.

`COc1ncc(-c2ccc(NC(C)=O)cc2)c(OC)n1`: the INHIBITION is on record as 14%.

Take `CCn1ncc2c1C(COC)CN(Cc1ccc(OC)cc1)C2` (stereo not given): the INHIBITION turned out to be 42.1%.

Consider `Cn1nnc2c(N3CC(C(=O)NCCC4=CCCCC4)C3)ncnc21`, for which the INHIBITION was -19.1%.

Take `CCN(CC)C1CCN(C(=O)c2cc3cc(C)cc(C)c3nc2C)CC1`: the INHIBITION is given as 1.05%.

For the compound `Cc1nc(CCC(=O)NC2CCC2)cc(C2CCNCC2)n1`, the INHIBITION was determined as 33.5%.

`CC1(C(=O)N2CCSCC2)CNCCO1` (stereo not given): the INHIBITION amounted to 34.825%.

Take `O=C(NC1CC1)N1CC[C@@H](O)[C@@H]1Cc1ccccc1`: the INHIBITION amounted to -23.3%.

Regarding `O=C(O)c1cc(-c2ccncc2)cc(S(=O)(=O)N2CCCCCC2)c1`, the INHIBITION came out at -8%.

`Cc1csc(C2CCCN(C(=O)c3c[nH]c(C)n3)C2)n1` (stereo not given): the INHIBITION is reported as 24%.

As for `CN1CCN(C(=O)c2cc(NC(=O)c3ccccc3)n(C)n2)CC1`, the INHIBITION is on record as 46.6%.

In the case of `Cc1ccoc1C1=NNC(=CN2CCn3c(C)nnc3C2)O1`, the INHIBITION amounted to -21.7%.

`Clc1cccc(C(CNCc2cccnc2)N2CCOCC2)c1` (stereo not given): the INHIBITION came to 23.2%.

Turning to `COc1ccc(F)cc1S(=O)(=O)NCC(O)c1sccc1C` (stereo not given), the INHIBITION is given as 16.9%.

`COc1cccc(C(CO)NC(=O)NC(C)C)c1` (stereo not given): the INHIBITION is on record as 91.1%.

For `Cc1ccc(N2CCC3(CN(Cc4cccs4)CCC3(F)F)C2)nn1` (stereo not given), the INHIBITION came out at 61.3%.
